Source: PubChem BioAssay
Records with an inconclusive call do not appear. The source made the active and inactive calls. Rule as the data show it, unless noted: active = inhibition above about 30%; inactive = the rest.

What was measured:
[1] = Her2 expression decrease, cell viability multiplex – SKBR3 breast tumor cells, AlphaScreen, ATP viability, primary screen (AID 461;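 active = Her2 level under about 52% in both replicate screens, with viability over 70% of control, limit read from the data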;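 as to Her2 level: lower value means less Her2 protein in the cells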;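 as to viability: percent of carrier control wells set as 100% viability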); details: SKBR3 Her2 protein level, 18-24 h, measured here: SKBR3 viability, ATP luminescence, at 10 µM
[2] = molecular target: Receptor tyrosine-protein kinase erbB-2 (Homo sapiens) (UniProt P04626); experiment: as above; details: 18-24 h, at 10 µM, stronger effect = lower value
[3] = reduced viability of SK-BR-3 breast cancer cells – cell-based, 24 h, human, pilot screen (AID 572;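 active = viability at or below 10% of carrier control in both of two separate runs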;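 also: compound exposure lasted between 18 and 24 h rather than exactly 24 h; 100% = carrier-treated control wells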); details: SK-BR-3 viability, CellTiter-Glo luminescence, at 10 µM, stronger effect = lower value
[4] = HUVEC growth inhibition – cell-based, human, primary screen (AID 575;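 active = viability at or below 30% in both replicate assays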;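 also: 100% = median of untreated cell wells with 0.1% DMSO on each plate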); details: HUVEC proliferation, CellTiter-Glo luminescence, 72 h; at 10 µM; stronger effect = lower value
[5] = H69AR cell proliferation blockers – human, duplicate replicates, primary screen (AID 580;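 active = viability at or under a set limit in both replicates, limit being median viability minus 3 SD, cut at about 48% in these data, passing the limit was not always enough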;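 also: 100% = mean luminescence of untreated wells and 0% = no signal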); details: H69AR lung tumor cells viability, ATP luminescence, 72 h; at 10 µM; stronger effect = lower value
[6] = MRP1 drug-resistance reversers in H69AR cells – cell-based, doxorubicin co-treatment, pilot screen (AID 601;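 active = viability loss from added drug above about 55%, and viability with drug at most 40%, in both replicates, limit read from the data, passing the limit was not always enough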); details: CellTiter-Glo, 72 h, at 10 µM; for differential viability (reversal): stronger effect = higher value
[7] = yeast transport mutant growth inhibition pilot in 384-well plates, post-Golgi transport modulator project (AID 636; in the data active = inhibition above about 31%); details: absorbance 615 nm, about 18 h, stronger effect = higher value
[8] = growth suppression of yeast trafficking mutant, preliminary HTS, modulators of trafficking downstream of Golgi apparatus project, 1536-format plate, OD 615 nm (AID 637); details: yeast transport mutant growth, absorbance 615 nm, 18 h; stronger effect = higher value
[9] = S. cerevisiae growth inhibition in permissive medium (OD615), pilot counter-assay for S. cerevisiae lifespan shortening project, permissive growth control (AID 705;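 active = growth inhibition above 25% in both replicates, a cutoff set 3 SD above the mean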); details: OD615, 24 h, at 10 µM, stronger effect = higher value
[10] = S. cerevisiae growth inhibition in restrictive medium, OD615, pilot screen, restrictive growth control, yeast lifespan reduction project (AID 706;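 active = growth inhibition above a set limit, 3 SD over mean compound inhibition, in both replicates, cut at about 43% in these data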;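 also: modified DeaD lifespan yeast strain shifted to restrictive glucose medium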); details: OD615, 48 h, at 10 µM, stronger effect = higher value
[11] = doxorubicin toxicity protection in MRP-1 cells – H69AR cells, CellTiter-Glo, duplicate, MRP-1 activator project, pilot screen (AID 807;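 active = viability increase at or above a cutoff of the median across tested compounds plus 3 SD, cut at about 8.5% in these data, passing the limit was not always enough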;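 also: compound pretreatment 18-22 h then 72 h combined with doxorubicin; 0% = doxorubicin alone and 100% = vehicle without doxorubicin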); details: H69AR viability with doxorubicin, CellTiter-Glo luminescence; at 10 µM; stronger effect = higher value
[12] = viability of HCT116 without oncogenic beta-catenin – human colon tumor cells, pilot screen (AID 823;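 active = cell viability at or below a set limit in both duplicate runs, the limit being the all-compound median minus 4 SD, cut at about 23% in these data, passing the limit was not always enough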;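 also: 0% = wells killed by 20 µM Hyamine and 100% = untreated DMSO cell wells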); details: HCT116 beta-catenin knockout viability, CellTiter-Glo, 60 h; at 10 µM; stronger effect = lower value
[13] = viability of PTEN-null HCT116 cells – cell-based, HCT116 clonal line, CellTiter-Glo, pilot screen (AID 824;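 active = viability at or below 27.92% in each of two runs, the all-compound median minus 4 SD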;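 also: 0% = 20 µM Hyamine control and 100% = vehicle cell control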); details: HCT116 PTEN-deleted viability, 60 h, at 10 µM, stronger effect = lower value
[14] = RAM pathway blockade in budding yeast – dse1pr::URA3 reporter, 5-FOA selection, pilot screen (AID 869;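 active = inhibition over a set limit, the all-compound mean plus 3 SD, in both replicate runs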;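 also: 0% = DMSO wells with no growth and 100% = 10 µM 1-NA-PP1 with full growth; RAM network block rescues cells from 5-FOA so hits raise OD615 growth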); details: S. cerevisiae dse1pr::URA3 5-FOA growth, OD615, 2 d; at 10 µM; stronger effect = higher value; strain carries analog-sensitive mutant Cbk1 kinase
[15] = RAM signaling pathway blockade in yeast – S. cerevisiae, Pdr1DBD-CYC8 efflux-inhibited sensitized strain, primary screen (AID 1298;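 active = RAM network inhibition above 8.4% in each of two replicates, 3 SD over the compound average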;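 also: 0% = DMSO untreated cells without growth and 100% = 10 µM 1-NA-PP1 full growth; higher means more yeast growth rescued from 5-FOA killing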); details: S. cerevisiae cbk1-as DSE1-URA3 strain, 5-FOA growth OD615, 2 d; at 50 µM; stronger effect = higher value
[16] = H69AR cells + 2 uM doxorubicin, measured here: viability with 2 uM doxorubicin, stronger effect = lower value
[17] = H69AR cells, compound alone cytotoxicity

Sequence of Receptor tyrosine-protein kinase erbB-2 (Homo sapiens) (P04626 whole entry, looked up): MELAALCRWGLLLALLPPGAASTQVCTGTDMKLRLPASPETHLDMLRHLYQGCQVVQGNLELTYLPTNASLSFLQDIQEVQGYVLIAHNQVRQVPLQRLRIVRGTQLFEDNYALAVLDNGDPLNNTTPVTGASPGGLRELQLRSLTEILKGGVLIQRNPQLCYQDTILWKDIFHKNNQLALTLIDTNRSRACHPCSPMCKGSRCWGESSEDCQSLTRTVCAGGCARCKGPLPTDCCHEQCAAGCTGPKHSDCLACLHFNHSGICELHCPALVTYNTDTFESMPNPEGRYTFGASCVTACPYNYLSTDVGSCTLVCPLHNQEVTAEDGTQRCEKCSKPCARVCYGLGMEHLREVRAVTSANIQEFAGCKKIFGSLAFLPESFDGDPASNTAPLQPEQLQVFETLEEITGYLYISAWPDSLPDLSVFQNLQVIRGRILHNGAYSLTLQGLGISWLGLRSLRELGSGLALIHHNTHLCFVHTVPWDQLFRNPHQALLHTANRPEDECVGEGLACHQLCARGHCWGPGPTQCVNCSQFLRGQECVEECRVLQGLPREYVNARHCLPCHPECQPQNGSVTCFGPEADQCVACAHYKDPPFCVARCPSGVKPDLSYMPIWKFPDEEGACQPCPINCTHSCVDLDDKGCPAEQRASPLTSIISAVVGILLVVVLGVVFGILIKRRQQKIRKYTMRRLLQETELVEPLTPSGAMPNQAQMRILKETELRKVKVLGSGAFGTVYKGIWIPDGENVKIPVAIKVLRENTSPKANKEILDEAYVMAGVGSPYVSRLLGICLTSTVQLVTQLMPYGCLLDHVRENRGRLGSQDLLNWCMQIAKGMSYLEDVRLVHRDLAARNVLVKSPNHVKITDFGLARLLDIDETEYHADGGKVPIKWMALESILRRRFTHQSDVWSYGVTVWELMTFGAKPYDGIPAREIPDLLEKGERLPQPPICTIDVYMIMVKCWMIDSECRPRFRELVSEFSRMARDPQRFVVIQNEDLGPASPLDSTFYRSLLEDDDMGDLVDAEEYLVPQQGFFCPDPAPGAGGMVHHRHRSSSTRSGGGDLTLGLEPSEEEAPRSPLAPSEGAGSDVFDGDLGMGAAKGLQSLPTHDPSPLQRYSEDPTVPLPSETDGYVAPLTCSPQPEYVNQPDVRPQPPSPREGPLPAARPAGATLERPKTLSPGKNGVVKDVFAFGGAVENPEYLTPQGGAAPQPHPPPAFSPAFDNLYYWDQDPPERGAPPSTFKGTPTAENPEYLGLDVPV

Compound	viability [1]	Her2 level [2]	viability [3]	viability [4]	viability [5]	differential viability (reversal) ([6]; H69AR cells + 2 uM doxorubicin)	viability [6, 16]	viability [6, 17]	inhibition [7]	inhibition [8]	growth inhibition [9]	growth inhibition [10]	viability increase [11]	viability [12]	viability [13]	inhibition [14]	RAM network inhibition [15]
CCOc1ccc(-c2cc(CCCC(=O)N3CCN(c4ccc(OC)cc4)CC3)no2)cc1	85%	104% (inactive)	85% (inactive)	77.8% (inactive)	67.7% (inactive)	-2.52% (inactive)	70.2%	67.7%	4.1% (inactive)	-2.67% (inactive)	2.23% (inactive)	1.43% (inactive)	-3.39% (inactive)	81.7% (inactive)	82.5% (inactive)	2.54% (inactive)	8.59% (inactive)
COc1ccc(-c2nc(C)c(C(C)=O)n2O)cc1OC	89%	112% (inactive)	89% (inactive)	91% (inactive)	94.9% (inactive)	9.6% (inactive)	85.3%	94.9%	-2.05% (inactive)	-8.33% (inactive)	-5.41% (inactive)	6.06% (inactive)	-1.91% (inactive)	96.5% (inactive)	90.1% (inactive)	1.42% (inactive)	2.4% (inactive)
Cc1ccc(-c2nc3cnccn3c2Nc2ccc3c(c2)OCO3)o1	91.5%	90.5% (inactive)	91.5% (inactive)	92.4% (inactive)	77.7% (inactive)	-13.6% (inactive)	91.3%	77.7%	-6.53% (inactive)	-2.83% (inactive)	-15.8% (inactive)	3.3% (inactive)	-3.1% (inactive)	95.8% (inactive)	91.9% (inactive)	1.34% (inactive)	12.5% (inactive)
Cc1c(-n2c(CN3C(=O)c4ccccc4C3=O)nc3ccccc3c2=O)c(=O)n(-c2ccccc2)n1C	93.5%	110% (inactive)	93.5% (inactive)	105% (inactive)	101% (inactive)	3.82% (inactive)	97%	101%	-1.76% (inactive)	4.6% (inactive)	-2.33% (inactive)	2.67% (inactive)	-1.08% (inactive)	102% (inactive)	99.6% (inactive)	1.4% (inactive)	5.4% (inactive)
Cc1cccc(Cc2c(C)nc3nc(SCC(=O)NCc4ccco4)nn3c2C)c1	106%	85.5% (inactive)	106% (inactive)	61.8% (inactive)	49.6% (active)	-27.8% (inactive)	77.4%	49.6%	-4.59% (inactive)	-0.33% (inactive)	2.65% (inactive)	21.9% (inactive)	-3.35% (inactive)	–	81.9% (inactive)	1.14% (inactive)	4.46% (inactive)
O=C1NC(=O)C(CC(=O)N(Cc2ccco2)C2(C(=O)NC3CCCC3)CCCCC2)N1 (stereo unspecified)	99.5%	116% (inactive)	99.5% (inactive)	106% (inactive)	92.6% (inactive)	-1.5% (inactive)	94.1%	92.6%	-7.95% (inactive)	-6.51% (inactive)	-7.63% (inactive)	-4.51% (inactive)	-3.06% (inactive)	–	89% (inactive)	0.975% (inactive)	-0.51% (inactive)
O=C(CCS(=O)(=O)c1cccc2nsnc12)NCc1ccccc1	93.5%	116% (inactive)	93.5% (inactive)	91.2% (inactive)	106% (inactive)	17.4% (inactive)	88.9%	106%	-3.01% (inactive)	-4.6% (inactive)	-12.7% (inactive)	-4.2% (inactive)	-2.9% (inactive)	–	105% (inactive)	1.31% (inactive)	1.65% (inactive)
CCOCCCNC(=O)C(c1ccc(C)cc1)N(Cc1ccc2c(c1)OCO2)C(=O)c1cnccn1 (stereo unspecified)	98%	102% (inactive)	98% (inactive)	103% (inactive)	98.7% (inactive)	-0.27% (inactive)	98.9%	98.7%	-5.34% (inactive)	2.38% (inactive)	-5.46% (inactive)	3.09% (inactive)	-2.67% (inactive)	93.8% (inactive)	–	1.83% (inactive)	5.34% (inactive)
Cc1nc(NCc2ccc3c(c2)OCO3)c2oc3ccccc3c2n1	99%	104% (inactive)	99% (inactive)	60% (inactive)	98.3% (inactive)	-8.4% (inactive)	107%	98.3%	-0.93% (inactive)	-2.9% (inactive)	-23.6% (inactive)	-6.14% (inactive)	-0.11% (inactive)	82.7% (inactive)	–	0.65% (inactive)	3.7% (inactive)
O=C(NC1(C(=O)NC2CCCCC2)CCCCC1)c1ccc2c(c1)OCO2	96.5%	92.5% (inactive)	96.5% (inactive)	105% (inactive)	104% (inactive)	4.42% (inactive)	99.2%	104%	-4.66% (inactive)	-1.27% (inactive)	-0.75% (inactive)	10.5% (inactive)	0.41% (inactive)	–	87% (inactive)	1% (inactive)	5.37% (inactive)
COc1cccc(CNC(=O)CCS(=O)(=O)c2cccc3nsnc23)c1	106%	91% (inactive)	106% (inactive)	105% (inactive)	89.6% (inactive)	-6.93% (inactive)	96.6%	89.6%	-7.67% (inactive)	0.95% (inactive)	-8.72% (inactive)	-10.3% (inactive)	-2.45% (inactive)	–	97.1% (inactive)	1.32% (inactive)	0.77% (inactive)
Cc1cc(N2CCOCC2)nc2ccc(NC(=O)C3CCC(C)CC3)cc12 (stereo unspecified)	73.5%	110% (inactive)	73.5% (inactive)	62.5% (inactive)	76.3% (inactive)	-9.34% (inactive)	85.7%	76.3%	-0.27% (inactive)	-6.67% (inactive)	-11.1% (inactive)	0.545% (inactive)	-4.21% (inactive)	–	81% (inactive)	1.95% (inactive)	4.29% (inactive)
